# Source: PubChem BioAssay
# The source made the active and inactive calls. Unless noted, no stated cut-off is given here; in the data, active means inhibition above about 80%; inactive means the rest.
# Tests used:
# [1] = growth inhibition, single agent or in combination, cell-based, chromothripsis tumors, cisplatin or BGB combos (AID 1671449); details: LFS_MB_P medulloblastoma cells;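 further: cells exposed for 96 hours; 0% = vehicle DMSO and 100% = killing by high DMSO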
# [2] = growth inhibition, single agent and combos, cell-based, chromothripsis tumors, cisplatin or BGB combos (AID 1671450); details: HDN33 neuroblastoma cells, stronger effect = higher value;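 further: cells exposed to compound for four days; 0% = vehicle DMSO and 100% = cell killing by high DMSO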
# [3] = growth inhibition, single agents and combos, ICB984, cell-based, cisplatin or BGB combos, synergistic combos for chromothripsis tumors (AID 1671451; call rule not given here;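 further: cells exposed for 96 hours before readout; 0% = vehicle DMSO and 100% = killing by high DMSO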); details: ICB984 medulloblastoma cells, drug combinations, stronger effect = higher value
# [4] = growth inhibition, single agents and combos, LFS_MB_1R, cell-based, cisplatin or BGB combos, synergistic combos for chromothripsis tumors (AID 1671452); details: LFS_MB_1R medulloblastoma cells, stronger effect = higher value;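 further: cells exposed for 96 hours before readout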
# [5] = growth inhibition, single agents and combos, HTB85, cell-based, BGB or cisplatin IC20 combos, synergistic combos for chromothripsis tumors (AID 1671453); details: HTB85 osteosarcoma cells, drug combinations, stronger effect = higher value;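 further: cells exposed for 96 hours before readout; 0% = vehicle DMSO and 100% = high DMSO killing control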
# [6] = growth inhibition, single agents and combos, CRL2098, cell-based, BGB or cisplatin IC20 combos, synergistic combos for chromothripsis tumors (AID 1671454); details: CRL2098 osteosarcoma cells, drug combinations, stronger effect = higher value;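 further: cells exposed for 96 h before readout; 0% = vehicle DMSO and 100% = killing by high DMSO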
# [7] = growth inhibition, single agents and combos, HD-MB03, cell-based, BGB or cisplatin IC20 combos, synergistic combos for chromothripsis tumors (AID 1671455; in the data active means inhibition above about 83%;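 further: 0% = vehicle DMSO and 100% = high DMSO as cytotoxic control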); details: HD-MB03 medulloblastoma cells, stronger effect = higher value
# [8] = growth inhibition, single agents and combos, UWB1.289, cell-based, BGB or cisplatin combos, synergistic combos for chromothripsis tumors (AID 1671456); details: UWB1.289 ovarian carcinoma cells, stronger effect = higher value;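 further: cells exposed to compound for four days; 0% = vehicle DMSO and 100% = killing by high DMSO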
# [9] = growth inhibition, single agents and combos, LFS_MB_2R, cell-based, cisplatin combos, synergistic combos for chromothripsis tumors (AID 1671457); details: LFS_MB_2R medulloblastoma cells, stronger effect = higher value;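 further: cells exposed to compound for four days before readout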
# [10] = growth inhibition, MDA-MB-436, cell-based, BGB or cisplatin combos, synergistic combos for chromothripsis tumors (AID 1671458; call rule not given here;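 further: cells exposed for 96 hours; 0% = vehicle DMSO and 100% = killing by high DMSO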); details: MDA-MB-436 breast carcinoma growth inhibition, drug combinations, stronger effect = higher value
# [11] = UWB1.289_BRCA1 ovarian cancer growth, cell-based, BGB or cisplatin combinations (AID 1671459); details: UWB1.289 BRCA1 ovarian carcinoma, drug combinations, stronger effect = higher value
# [12] = drug combination toxicity in non-malignant astrocytes – cell-based, BGB or cisplatin IC20 combos, cytotoxicity control for chromothriptic childhood tumor combination screen (AID 1671460); details: Human astrocytes, viability inhibition, drug combinations, at 0.5 µM, stronger effect = higher value;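 further: cells exposed to compounds for 96 hours before viability readout; 0% = vehicle and 100% = killing control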
# [13] = BT084 cell growth, single and combined drugs, ICGC_MB145, cisplatin and BGB IC40 combos (AID 1671461); details: BT084 medulloblastoma cells, drug combinations, stronger effect = higher value;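 further: cells exposed to drugs for 96 hours; 0% = vehicle DMSO and 100% = high DMSO full killing control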
# [14] = RCMB18 cell growth, single agent and combined, cisplatin and BGB IC40 combos (AID 1671462); details: RCMB18 medulloblastoma cells, stronger effect = higher value;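 further: cells exposed to compound for four days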
# [15] = CRL1545 cell growth, single agent and combined, cisplatin and BGB IC20 combos (AID 1671464); details: CRL1545 osteosarcoma cells, stronger effect = higher value;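 further: cells exposed to compound for 96 hours before readout; 0% = vehicle DMSO and 100% = high DMSO killing control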
# [16] = at 0.5 µM, stronger effect = higher value
# [17] = measured here: combination with BGB IC20, at 0.005 µM
# [18] = measured here: combination with BGB IC40, at 0.005 µM
# [19] = measured here: combination with BGB IC40, at 0.05 µM
# [20] = measured here: combination with cisplatin, at 0.5 µM, stronger effect = higher value
# [21] = measured here: combination with cisplatin, at 5 µM, stronger effect = higher value
# [22] = measured here: with BGB IC20 combination, at 0.5 µM
# [23] = measured here: with cisplatin IC20 combination, at 0.5 µM
# [24] = measured here: 5 uM single agent, at 5 µM
# [25] = measured here: combination with cisplatin, at 0.5 µM
# [26] = measured here: combination with cisplatin, at 5 µM
# [27] = measured here: with BGB IC20, at 0.5 µM
# [28] = measured here: with BGB IC20, at 5 µM
# [29] = measured here: with cisplatin IC20, at 0.5 µM
# [30] = measured here: with cisplatin IC20, at 5 µM
compound,measurement,setting,value
CC(C)OC(=O)[C@H](C)NP(=O)(OC[C@H]1O[C@@H](n2ccc(=O)[nH]c2=O)C(C)(F)[C@@H]1O)Oc1ccccc1 (stereo partly drawn),inhibition,[1]; [16],-8.8% (inactive)
same,inhibition,[1]; [17],-10.9%
same,inhibition,[1]; [18],-13.1%
same,inhibition,[1]; [19],0.698%
same,inhibition,[1]; [20],-3.91%
same,inhibition,[1]; [21],-25.1%
same,inhibition,"[2]; BGB combo, at 5 µM",-13.9%
same,inhibition,[2]; at 0.5 µM,-10.3% (inactive)
same,inhibition,"[2]; cisplatin combo, at 5 µM",-30.6%
same,inhibition,[2]; [22],-4.98%
same,inhibition,[2]; [23],-21.3%
same,inhibition,"[2]; single agent, at 5 µM",-29.9%
same,inhibition,"[3]; BGB IC20 combo, at 0.005 µM",-1.44%
same,inhibition,"[3]; BGB IC40 combo, at 0.005 µM",-42.6%
same,inhibition,"[3]; BGB IC40 combo, at 0.05 µM",-35.5%
same,inhibition,[3]; at 0.5 µM,-42.2% (inactive)
same,inhibition,"[3]; cisplatin combo, at 0.05 µM",-40.8%
same,inhibition,"[3]; cisplatin combo, at 0.5 µM",-53.1%
same,inhibition,"[3]; cisplatin combo, at 5 µM",-16.6%
same,inhibition,[3]; [24],-3.56%
same,inhibition,[4]; at 0.5 µM,-22.9% (inactive)
same,inhibition,[4]; [19],-33.4%
same,inhibition,[4]; [25],-43%
same,inhibition,[4]; [26],-63%
same,inhibition,[5]; at 0.5 µM,-9.04% (inactive)
same,inhibition,[5]; [27],-19.6%
same,inhibition,[5]; [28],7.36%
same,inhibition,[5]; [29],-19.1%
same,inhibition,[5]; [30],-2.79%
same,inhibition,"[5]; single agent, at 5 µM",9.61%
same,inhibition,[6]; at 0.5 µM,-24.2% (inactive)
same,inhibition,"[6]; measured here: combination with BGB at IC20, at 0.5 µM",-7.71%
same,inhibition,"[6]; measured here: combination with cisplatin at IC20, at 0.5 µM",-18.3%
same,inhibition,[7]; at 0.5 µM,-8.35% (inactive)
same,inhibition,"[7]; measured here: combo with BGB at IC20, at 0.5 µM",-6.27%
same,inhibition,"[7]; measured here: combo with cisplatin at IC20, at 0.5 µM",-4.66%
same,inhibition,[8]; at 0.5 µM,-8.12% (inactive)
same,inhibition,"[8]; measured here: inhibition with BGB combination, at 0.05 µM",-21%
same,inhibition,"[8]; measured here: inhibition with cisplatin combination, at 0.05 µM",-18.4%
same,inhibition,[9]; at 0.5 µM,-25.3% (inactive)
same,inhibition,[9]; [25],-17.8%
same,inhibition,[9]; [26],-16.1%
same,inhibition,[10]; at 0.5 µM,-10.8% (inactive)
same,inhibition,"[10]; measured here: BGB combination, at 0.5 µM",-6.58%
same,inhibition,"[10]; measured here: BGB combination, at 5 µM",-5.34%
same,inhibition,"[10]; measured here: cisplatin combination, at 0.5 µM",-21%
same,inhibition,"[10]; measured here: cisplatin combination, at 5 µM",-5.77%
same,inhibition,"[11]; BGB combination, concentration series, at 5 µM",5.64%
same,inhibition,[11]; at 0.5 µM,-2.85% (inactive)
same,inhibition,"[11]; cisplatin combination, concentration series, at 5 µM",12.8%
same,inhibition,[12],9.43% (inactive)
same,inhibition,[12]; measured here: combo with BGB IC20,6.4%
same,inhibition,[12]; measured here: combo with cisplatin IC20,11.7%
same,inhibition,[13]; at 0.5 µM,-25.9% (inactive)
same,inhibition,"[13]; cisplatin combination, at 0.5 µM",-7.08%
same,inhibition,"[13]; cisplatin combination, at 5 µM",2.71%
same,inhibition,"[13]; measured here: BGB IC40 combination 0.05 uM, at 0.05 µM",66.2%
same,inhibition,"[13]; single agent, at 5 µM",3.91%
same,inhibition,[14]; at 0.5 µM,-23.5% (inactive)
same,inhibition,"[14]; cisplatin combo, at 5 µM",-18.9%
same,inhibition,"[14]; measured here: BGB IC40 combination, at 0.05 µM",1.12%
same,inhibition,[14]; [25],19.3%
same,inhibition,"[14]; single agent, at 5 µM",-63.1%
same,inhibition,[15]; at 0.5 µM,-19.7% (inactive)
same,inhibition,[15]; [22],-19.2%
same,inhibition,[15]; [23],-19.9%
same,inhibition,"[15]; single agent, at 0.05 µM",7.91%
same,inhibition,"[15]; single agent, at 5 µM",-24.5%
CCC(Sc1nnc2c3ccccc3n(CC)c2n1)C(=O)Nc1ccccc1OC (stereo not drawn),inhibition,[1]; [16],-17.9% (inactive)
same,inhibition,[1]; [17],-26%
same,inhibition,[1]; [18],87.7%
same,inhibition,[1]; [19],-14.4%
same,inhibition,[1]; [20],-20.5%
same,inhibition,[1]; [21],-38.2%
same,inhibition,"[2]; BGB combo, at 5 µM",-25%
same,inhibition,[2]; at 0.5 µM,-10.1% (inactive)
same,inhibition,"[2]; cisplatin combo, at 5 µM",7.7%
same,inhibition,[2]; [22],-15.6%
same,inhibition,[2]; [23],-11.8%
same,inhibition,"[2]; single agent, at 5 µM",1.35%
same,inhibition,"[3]; BGB IC20 combo, at 0.005 µM",-20.7%
same,inhibition,"[3]; BGB IC40 combo, at 0.005 µM",-12.8%
same,inhibition,"[3]; BGB IC40 combo, at 0.05 µM",-32.4%
same,inhibition,[3]; at 0.5 µM,-26.1% (inactive)
same,inhibition,"[3]; cisplatin combo, at 0.05 µM",-39.2%
same,inhibition,"[3]; cisplatin combo, at 0.5 µM",-34.7%
same,inhibition,"[3]; cisplatin combo, at 5 µM",-6.65%
same,inhibition,[3]; [24],-26%
same,inhibition,[4]; at 0.5 µM,-22.8% (inactive)
same,inhibition,[4]; [19],-32%
same,inhibition,[4]; [25],-18.6%
same,inhibition,[4]; [26],-34.1%
same,inhibition,[5]; at 0.5 µM,0.76% (inactive)
same,inhibition,[5]; [27],6.64%
same,inhibition,[5]; [28],-8.08%
same,inhibition,[5]; [29],-8.64%
same,inhibition,[5]; [30],-18%
same,inhibition,"[5]; single agent, at 5 µM",3.91%
